# Source: PubChem BioAssay
# The entries come from a sample that favours hits as a whole.
# hDAT+cocaine – changed human dopamine transporter uptake under cocaine IC80; Q01959; LLC-PK1 hDAT cells, [14C]-dopamine uptake with cocaine IC80; actives deviate in either direction; B-score at 10 µM; 1.3% of 110,000 active; AID 449768;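 active means Z score or B-score, a plate-position-corrected score, falls beyond the plate's 99.7% confidence bounds, in either direction; inactive means both scores lie inside the 99.7% bounds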;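 further: scored against the spread of the other compound wells on the same plate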
# JNK3 blocker – JNK3 (human) kinase inhibition; AID 746; 0.61% of 60,000 active; inhibition, % at 8 µM; P53779; purified JNK3 kinase activity, HTS; in the data active means inhibition above about 17%;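 further: 0% = DMSO and 100% = reference inhibitor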
# PKA inh – PKA (human) kinase inhibition; P17612; PKA Kemptide phosphorylation, Kinase-Glo ATP luminescence; inhibition, % at 6 µM; 0.1% of 65,000 active; AID 524;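 active means inhibition above the screen-wide mean inhibition plus 3 SD, cut at about 21% in these data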
# D1 mod – D1 dopamine receptor (human) allosteric modulation. P21728. HEK293 D1, CRE-luciferase, dopamine EC30 potentiation; actives deviate in either direction. B-score at 10 µM. 5.9% of 58,000 active. AID 641;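 active means luminescence count or its row- and column-corrected plate score outside the 99.7% band of the plate's sample wells, on either side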
# Target sequence (P21728 whole entry, looked up): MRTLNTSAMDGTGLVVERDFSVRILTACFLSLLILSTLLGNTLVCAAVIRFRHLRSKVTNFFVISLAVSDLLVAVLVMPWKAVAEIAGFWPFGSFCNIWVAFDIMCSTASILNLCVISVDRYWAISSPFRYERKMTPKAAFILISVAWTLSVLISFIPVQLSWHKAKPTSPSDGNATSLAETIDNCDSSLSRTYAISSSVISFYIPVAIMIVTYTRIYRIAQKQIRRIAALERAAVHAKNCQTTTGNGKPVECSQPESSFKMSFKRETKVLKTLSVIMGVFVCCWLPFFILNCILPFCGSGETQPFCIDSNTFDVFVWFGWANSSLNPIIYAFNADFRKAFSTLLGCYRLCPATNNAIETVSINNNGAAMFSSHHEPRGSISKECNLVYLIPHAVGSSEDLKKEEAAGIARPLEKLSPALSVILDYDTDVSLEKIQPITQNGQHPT
# ROCK2 blocker – blocks human Rho kinase 2 activity; O75116; purified ROCK2, Kinase-Glo ATP depletion luminescence; inhibition, % at 6 µM; 0.35% of 60,000 active;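 active means inhibition above the screen-wide mean inhibition plus 3 SD, cut at about 18% in these data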;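 further: plate controls were DMSO wells for no effect and Y-27632 control wells after no-enzyme background subtraction for full effect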
# D1 PAM confirm – D1 receptor (human) allosteric modulation, confirmed. shares compounds with D1 mod. HEK293 D1 CRE-luciferase, dopamine EC30 potentiation; active compounds read high. luminescence at 10 µM. 88% of 2,200 active. AID 642;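 active means luminescence in either of two replicates above the same-plate mean plus 3 SD of the low-dose dopamine control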
# D1 no dopamine – secondary test of D1 modulators: activity without dopamine; shares compounds with D1 mod; HEK293 D1 CRE-luciferase, luminescence, no dopamine; active compounds read high; luminescence at 10 µM; 0.8% of 1,900 active; in the data active means luminescence above about 3900
# Isoprot counter – alters isoproterenol CRE-luciferase response in HEK293 cells; calls only at 10 µM; shares compounds with D1 mod; HEK293 D1 CRE-luciferase, isoproterenol EC30 counter-screen; 63% of 2,200 active;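 active means luminescence in either replicate above plate mean of wells with a partly effective reference agonist dose plus 3 SD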;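 further: isoproterenol raises cAMP through native beta-adrenoceptor Gs so signal bypasses D1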
# The depositor's hits bear a star; i = inactive; . = no result shown; + = active, no number.
SMILES,hDAT+cocaine,JNK3 blocker,PKA inh,D1 mod,ROCK2 blocker,D1 PAM confirm,D1 no dopamine,Isoprot counter
Cc1cc(=O)c2n(Cc3ccc(Cl)cc3)nc[n+]2[nH]1,0.91,-12,2,4.7*,0,8876*,1700,i
COc1ccc(N2CCN(S(=O)(=O)c3cccc4cccnc34)CC2)cc1,0.51,-9,5,8.7*,-1,19744*,1632,+
CCCCCn1c(SCCOCC)nc2c1c(=O)[nH]c(=O)n2C,-0.062,-1,-4,9.6*,0,20192*,1580,+
CC(C)OC(=O)CSc1nnc(-c2cnccn2)n1-c1ccc(Cl)cc1,-1.5,5,-4,3.4*,1,11484*,1664,i
O=C(COc1ccc(S(=O)(=O)NC2CCCCC2)cc1Cl)N1CCN(c2ccccc2)CC1,0.63,.,.,.,.,.,.,.
O=C(COc1ccccc1)NCc1nnc(SCC(=O)Nc2nccs2)n1-c1ccccc1,-0.11,1,7,3.9*,5,7240,1652,i
CCOC(=O)C1=C(C)NC(=O)NC1c1cn(-c2ccccc2)nc1-c1cccs1 (configuration not stated),1.5,6,5,2.8*,2,10976*,1540,+
Cc1ccc(NC(=O)Cc2nc(CSc3nnc(-c4ccc5c(c4)OCO5)o3)cs2)cc1,0.0012,5,2,0.9,0,.,.,.
CCCC[C@H]1C2=C3[C@@H](CC(C(=O)OC)=C[C@@H](C(=O)OC)[C@H]3C(C)(C)C2=O)n2c(=O)n(-c3ccccc3)c(=O)n21,0.87,.,.,.,.,.,.,.
N#Cc1c(-c2ccco2)cc(-c2ccc(F)cc2)nc1N,0.47,0,6,9.9*,3,16300*,2000,+
Brc1ccc(-c2nnc3n2CCCCC3)cc1,-0.027,.,.,.,.,.,.,.
COc1ccc(NC(=O)c2cnc3sccn3c2=O)cc1OC,.,-9,-6,0.46,1,.,.,.
Cn1c(=O)[nH]c(=O)c2c1nc(N1CCCCC1)n2CCCSc1nc2ccccc2s1,1.1,0,-3,5.7*,7,16664*,1660,+
C/C(CCc1oc2c(Br)cc(Br)cc2c1-c1ccc(C)o1)=N\O,-0.092,.,.,.,.,.,.,.
COc1ccc(CCNC(=O)CN2C(=O)c3ccccc3S2(=O)=O)cc1OC,-1.3,6,4,4.3*,3,7364*,1808,+
COc1ccccc1NC(=O)N1CCC(c2nc3cc(C)c(C)cc3[nH]2)CC1,-0.062,.,.,.,.,.,.,.
O=[N+]([O-])c1cccc(/C=C/c2nc3ccc([N+](=O)[O-])cc3[nH]2)c1,1.1,.,.,.,.,.,.,.
CCCCCCNc1nc(NCc2ccco2)nc(OCC)n1,-0.11,.,.,.,.,.,.,.
CCCCn1nnnc1SCC(=O)N1CCOCC1,-0.81,.,.,.,.,.,.,.
COc1ccc(C(=O)Nc2ccc3c(c2)nc2n3CCSC2)cc1,1.2,-7,-5,0.069,-5,.,.,.
Nc1nc(-c2cccs2)c(NC(=O)c2ccccc2)s1,1.8,-8,0,6*,0,14100*,1740,+
O=c1[nH]c2ccccc2nc1N1CCOCC1,0.48,.,.,.,.,.,.,.
Cc1cc2n(n1)C(c1sccc1C)Nc1ccccc1-2 (configuration not stated),-0.13,0,-3,8.4*,-8,9040*,.,+
CCSc1nncn1/N=C/c1ccc(OC)c(OC)c1,0.75,-4,4,8.3*,6,15592*,1796,+
Cc1ccccc1-c1nc2cc(N)ccc2o1,-0.084,-1,-4,-1.3,-5,.,.,.
SMILES,hDAT+cocaine,JNK3 blocker,PKA inh,D1 mod,ROCK2 blocker,D1 PAM confirm,D1 no dopamine,Isoprot counter
CCOC(=O)c1oc2ccccc2c1NC(=O)c1cc(OC)cc(OC)c1,-0.79,2,2,4.7*,1,13500*,.,+
CN(C)c1ccc2c(c1)OC(N)=C(C#N)C2c1cccc(F)c1 (configuration not stated),-2.1,-2,4,8.8*,0,14124*,.,+
O=C(O)C[C@H]1c2cc(C(F)(F)F)ccc2S(=O)(=O)N1C1CCN(Cc2ccccc2)CC1,-0.38,.,.,.,.,.,.,.
Clc1ccc(Cn2ncc3c(N4CCCCC4)ncnc32)cc1,0.37,-3,7,0.12,0,.,.,.
CCOc1ccc2nc(N3CCOCC3)nc(C)c2c1,0.53,3,10,-0.17,8,.,.,.
CCn1cnc2scc(-c3ccccc3)c2c1=O,0.75,-6,6,15*,5,14788*,.,+
COc1ccc2occ(C(=O)c3coc4ccc(O)c(CN(C)C)c34)c2c1,1.5,6,15,-1.1,6,.,.,.
Cc1cc(SCCC(=O)O)nc2ccccc12,0.4,7,5,.,8,.,.,.
C=CCNc1nc2c(c(=O)[nH]c(=O)n2C)n1CCCCC,0.82,-3,8,6.6*,6,23492*,1616,+
CC(C)C[C@H]1C(=O)N2CCC[C@H]2[C@]2(O)O[C@](NC(=O)[C@@H]3C=C4c5cccc6[nH]c(Br)c(c56)CC4N(C)C3)(C(C)C)C(=O)N12 (some centres not stated),1.8,0,2,24*,6,20940*,18100*,+
O=c1c2c(-c3ccccc3)csc2nc2n1CCC2,1.6,0,1,0.1,4,.,.,.
CCCCCn1c(SCC(=O)OC)nc2c1c(=O)[nH]c(=O)n2C,-1,5,6,4.2*,5,14176*,1660,i
Nc1nc(-c2cccnc2)nc(N2CCCCC2)n1,-0.024,1,10,1.9,6,.,.,.
CCCCOC(=O)Nc1ccc(C(=O)OC)cc1,0.16,-4,7,0.24,7,.,.,.
C/C=C/Cn1c(SCCCc2ccccc2)nc2c1c(=O)[nH]c(=O)n2C,0.63,-9,9,6.3*,4,8184*,1456,i
COc1ccc(N2CCN(c3ccc(NC(=O)C4CCCCC4)cc3C#N)CC2)cc1,0.076,6,12,0.11,6,.,.,.
COc1cccc(C(=O)N2CCSC2=S)c1,0.16,-8,6,-0.68,3,.,.,.
CCOCC(=O)Nc1c(C(=O)OCC)oc2ccccc12,0.55,3,6,8.8*,8,17016*,1824,+
CCOC(=O)c1oc2ccccc2c1CN1CCN(C(=O)c2ccccc2)CC1,2.8*,-4,4,6.9*,0,17092*,1488,+
COc1cc(CN(C)CC(=O)c2[nH]c(C)c(C(C)=O)c2C)ccc1OC(F)F,1,11,3,5*,-1,7936*,1244,+
CCOC(=O)Nc1sc(C)nc1-c1ccccc1,-0.31,-2,10,3.7*,2,5108,1368,i
COC(C/C=C/[C@H](O)[C@H](C)OCc1ccccc1)OC,-0.26,.,.,.,.,.,.,.
